# KCC2 mod: KCC2 cotransporter modulators, thallium flux, primary screen, cell-based, HEK293 KCC2, FluoZin-2 fluorescence, MLSMR; Solute carrier family 12 member 5 (Homo sapiens), Q9H2X9; KCC2 cells, thallium flux FluoZin-2 fluorescence; hit rate 2.2% among 190,000; B-score of Tl+ flux slope (higher = more flux/activation; lower = inhibition) at 10 µM;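 active = thallium flux slope and its plate-corrected score both differing from the plate sample mean at a set confidence after two filtering rounds, in either direction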;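 note: slope of fluorescence scaled to starting intensity during 10 to 20 s after thallium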
# Lmaj promast: Leishmania major promastigote growth inhibition, primary screen; Leishmania major promastigotes, resazurin fluorescence viability; inhibition, % at 10 µM; hit rate 9% among 200,000; AID 1063, 2008; in the data active = inhibition above about 50%;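 note: promastigotes grown with compound for 44 hours at 28 °C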
# ROMK primary: ROMK potassium channel modulators, primary screen, cell-based, thallium flux, MLSMR library | ATP-sensitive inward rectifier potassium channel 1 (Homo sapiens), P48048 | AID 1918, 2009 | hit rate 2% among 130,000 | B-score at 10 µM | Tet-inducible ROMK, thallium flux fluorescence; actives lie on both sides;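 active = signal ratio slope over the read window, or its plate-corrected B-score, at least 3 SD from the plate mean, either direction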;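 note: B-score of the F/F0 ratio slope over 7 to 12 s after thallium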
# Target sequence (P48048 whole entry, looked up): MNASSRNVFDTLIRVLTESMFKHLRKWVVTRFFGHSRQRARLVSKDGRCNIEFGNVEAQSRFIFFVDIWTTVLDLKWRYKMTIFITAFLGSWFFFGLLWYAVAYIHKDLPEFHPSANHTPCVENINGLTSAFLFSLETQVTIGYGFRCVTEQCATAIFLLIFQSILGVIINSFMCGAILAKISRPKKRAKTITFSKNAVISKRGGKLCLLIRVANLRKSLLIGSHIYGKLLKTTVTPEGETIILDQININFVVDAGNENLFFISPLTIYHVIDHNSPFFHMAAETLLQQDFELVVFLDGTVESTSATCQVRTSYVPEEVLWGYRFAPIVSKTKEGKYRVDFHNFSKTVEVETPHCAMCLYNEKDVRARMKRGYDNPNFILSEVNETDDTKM
# WT yeast gro inh: growth inhibition of WT strain, primary screen, mitochondrial fusion inhibitor project, WT and mutant strains, chemical genetic. mitochondrial fusion phenotypic screen. inhibition, % at 10 µM. hit rate 2.1% among 190,000; in the data active = inhibition above about 58%; tested in S. cerevisiae
# m-calpain inh: inhibitors of pig calpain II, primary screen, biochemical, fluorogenic peptide substrate, 1536-well; AID 1236, 2008; inhibition, % at 16 µM; hit rate 0.37% among 220,000; purified calpain II, 30 min;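 active = inhibition above about 50%, limit read from the data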
# KCC2 sec1: KCC2 modulators in sodium-free buffer, confirmation, cell-based, HEK293 KCC2, thallium flux, secondary assay | shares compounds with KCC2 mod | FluoZin2 fluorescence; stronger effect = higher value | normalised thallium flux (F/F0 slope) at 10 µM | hit rate 15% among 3,700;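 active = thallium flux slope above the same plate's solvent-only control mean plus 3 SD; inconclusive = the two replicate wells disagree; inactive = no significant difference from solvent-only control wells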
# KCC2 bumet counter: thallium flux persisting under bumetanide in KCC2 cells, confirmation, counter-screen for KCC2 modulator project, cell-based, HEK293 KCC2, FluoZin2, secondary assay 3; AID 1714, 2009; HEK293-KCC2 + bumetanide/ouabain; stronger effect = higher value; shares compounds with KCC2 mod; hit rate 49% among 3,700; normalized thallium flux at 10 µM;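 active = thallium entry rate above the same plate's blocked-transporter control wells by more than 3 SD; inconclusive = the two repeat wells disagree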;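 note: raw slope of fluorescence over initial fluorescence between 10 and 20 s after thallium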
# KCC2 secondary2: KCC2 modulators without ouabain present, confirmation, cell-based, HEK293 KCC2, thallium flux, FluoZin2, secondary assay 2; thallium flux FluoZin2 fluorescence; actives lie on both sides; F/F0 rise rate, 10–20 s post-thallium; shares compounds with KCC2 mod; hit rate 23% among 3,700; normalized thallium flux at 10 µM;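 active = thallium flux slope more than 3 SD above or below the plate's solvent-only control mean, mostly below; inconclusive = the two repeat wells disagreed; inactive = no significant shift from solvent-only controls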;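 note: raw slope with 0.1% DMSO as baseline and bumetanide as block control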
# HEK293 Tl flux: thallium flux modulation in parental HEK cells, confirmation, counter-screen for KCC2 modulator project, cell-based, counterscreen 1. shares compounds with KCC2 mod. HEK293 parental cells, thallium flux FluoZin2, ouabain; baseline-ratio fluorescence slope, 10–20 s after thallium. thallium flux rate (normalised fluorescence) at 10 µM. hit rate 46% among 3,700. AID 1716, 2009;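 active = thallium flux rate significantly above the same plate's solvent-only control wells, beyond their mean plus 3 SD; inconclusive = the two replicate wells gave conflicting results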
# KCC2 ouabain: KCC2 inhibitors and activators, ouabain retest, confirmation, HEK-KCC2 cells. shares compounds with KCC2 mod. AID 1717, 2009. HEK293-KCC2, thallium flux FluoZin2 fluorescence; bidirectional: low = inhibitor, high = activator. raw Tl+ flux slope (below DMSO = inhibition, above = activation) at 10 µM. hit rate 48% among 3,700;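 active = thallium flux slope beyond 3 SD from same-plate DMSO control mean in most replicates, usually higher, sometimes lower; inconclusive = repeat tests gave conflicting results; inactive = no significant difference from controls in most replicates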;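 note: slope of initial-normalized fluorescence between seconds 10 and 20 after thallium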
# HEK293 Tl flux2: native HEK Tl+ uptake effects, second counter-screen – HEK cells, counterscreen 2, counter-screen for KCC2 modulator project, confirmation; shares compounds with KCC2 mod; HEK293 parental, thallium flux FluoZin-2 fluorescence slope; thallium flux slope at 10 µM; hit rate 33% among 3,700; AID 1718, 2009;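 active = thallium flux slope above the same plate's solvent-control mean plus 3 SD in both duplicate wells; inconclusive = duplicate wells that disagreed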;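 note: run without ouabain in cells lacking the KCC2 cotransporter; slope of fluorescence scaled to its starting value between 10 and 20 s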
# Numbers without * were called inactive; ? = inconclusive; . = no result given. Compounds with a hit are over-represented: about 12% of the library has one in this group of screens.
SMILES,KCC2 mod,Lmaj promast,ROMK primary,WT yeast gro inh,m-calpain inh,KCC2 sec1,KCC2 bumet counter,KCC2 secondary2,HEK293 Tl flux,KCC2 ouabain,HEK293 Tl flux2
CC(=O)c1cccc(NC(=S)NC(=O)Cc2ccccc2)c1,6.2*,-5,0.023,13,3,0.0079,0.0091*,?,0.01*,0.02,?
CC(C(=O)c1c[nH]c(C(N)=O)c1)c1ncc(C(F)(F)F)cc1Cl (configuration not stated),0.69,-8,0.068,-7,-5,.,.,.,.,.,.
CC1=NN(c2nc3ccccc3s2)C(O)(C(F)(F)F)C1 (configuration not stated),5.8*,.,-0.14,.,7,0.0085,0.011*,0.03,0.012*,?,0.013*
Cc1ccc(NC(=O)c2ccccc2-c2ccc(C(F)(F)F)cc2)cc1S(=O)(=O)N1CCOCC1,3.8*,93*,.,18,-8,0.0055,0.0052,0.027,0.0074,0.018,0.011
COc1ccc(CC(=O)Nc2ccc(S(=O)(=O)Nc3nc(C)cc(C)n3)cc2)cc1,-5.9*,8,-0.14,3,-39,0.009,0.009*,0.033,0.0077,0.022,0.011
O=C(NNC(=O)c1sccc1-n1cccc1)c1ccc(F)cc1,.,-7,0.81,-14,1,0.011,0.017*,0.035,?,0.026*,0.012
Cc1ccsc1/C=N/Nc1ncc(Cl)cc1Cl,-1,1,-0.93,3,-14,.,.,.,.,.,.
O=C(Nc1ccc(Cl)c(Cl)c1)Nc1ccccc1C(=O)O,-4.5*,-8,0.087,9,-78,0.014,?,0.024*,0.0065,0.013,0.0094
CC(C)N1C(=S)N(Cc2ccco2)C(=O)C1CC(=O)Nc1ccccc1 (configuration not stated),-0.066,2,0.0018,-10,-22,.,.,.,.,.,.
O=C(CN1CCN(c2ccc(Cl)cc2)CC1)c1ccc2c(c1)OCO2,-1.1,-4,-1.3,-6,20,.,.,.,.,.,.
O=C(CO/N=C/c1c(Cl)cccc1Cl)NNC(=O)c1ccc(Cl)cc1,6.7*,.,-0.41,.,-18,0.0097,0.013*,0.034,?,0.021,0.012
O=C(Nc1ccc(Cl)cc1)Nc1ccccc1C(=O)O,-0.88,-6,1.2,-13,-25,.,.,.,.,.,.
c1ccc(Oc2nc(-c3cccnc3)nc3ccccc23)cc1,-1,.,-0.062,.,-7,.,.,.,.,.,.
CCOC(=O)c1cc2c(ccn2-c2ccc(F)cc2)n1CC(=O)N(CC)CC,-5.5*,7,-0.91,-9,-183,0.015,0.0036,0.023*,?,0.012*,0.009
COC(=O)c1cccc(C23CC4(C2)[C@H](CN(Cc2cccnc2)[C@@H]4c2ccccc2)C3c2ccc(C(F)(F)F)cc2)c1 (some centres not stated),-3.2*,.,.,.,-12,?,0.0085*,0.032,0.0087,0.022,0.011
Fc1ccc(N2CCN(C(=S)NCC3CCCO3)CC2)cc1 (configuration not stated),-2.6*,-4,-0.8,-26,-15,0.0067,0.0059,0.028,0.0063,?,0.0094
COc1ccccc1NC(=O)CSc1nnc(-c2ccoc2C)n1CC1CCCO1 (configuration not stated),0.57,2,.,-4,-1,.,.,.,.,.,.
CCS(=O)(=O)NCc1ccc2c(c1)cc(C)n2C,-3.1*,-7,.,9,-10,0.0058,0.0052,0.03,0.0078,0.019,0.011
CCc1cc2cccc(C)c2nc1SCC(=O)N1CCN(C(=O)c2ccco2)CC1,-3.2*,4,.,17,1,0.016,0.0043,0.021*,0.0047*,0.013*,0.0072*
Cc1ccc(C(=O)C(=O)c2ccc(C)c(N)c2)cc1N,-0.2,.,.,.,11,.,.,.,.,.,.
CCOc1ccc(NC(=S)NNC(=O)c2ccc(Br)cc2)cc1,24*,6,1.5,29,48,0.014*,0.055*,0.039,?,0.046*,?
CC(C)(C)c1ccc(C(=O)CC(=O)c2cc(Cl)ccc2O)cc1,4.4*,99*,0.018,65*,-91,0.0055,0.018*,0.035,0.023*,0.025*,0.017*
O=C(CCCSc1nnc(Nc2ccccc2F)s1)N1CCOCC1,-0.27,2,-0.59,-5,-2,.,.,.,.,.,.
O=S(=O)(Nc1ccccc1N1CCCCC1)c1ccc(F)cc1F,19*,17,-0.041,9,4,0.013*,0.038*,0.031,0.012*,0.028,0.012*
COc1cc(/C=N/NC(=O)CN(Cc2ccccc2)S(=O)(=O)c2ccc3c(c2)OCCO3)ccc1O,-4.4*,7,-0.00046,7,-80,0.0084,0.007,?,0.0063,0.014*,0.01
SMILES,KCC2 mod,Lmaj promast,ROMK primary,WT yeast gro inh,m-calpain inh,KCC2 sec1,KCC2 bumet counter,KCC2 secondary2,HEK293 Tl flux,KCC2 ouabain,HEK293 Tl flux2
O=C(CSc1cccc2cccnc12)N1CCCC1,22*,48,.,2,-334,0.0056,0.033*,0.029,0.026*,0.037*,0.016*
CCOc1ccc(C(=O)NCC(=O)Nc2ccc(N3CCOCC3)cc2)cc1OCC,-0.37,0,0.98,-1,-27,.,.,.,.,.,.
O=C(NCc1cccs1)c1nc2c(nnn2Cc2ccc(F)cc2)c(=O)[nH]1,-2.3*,-11,.,-6,-26,0.0062,?,0.023*,0.0069,?,0.0093
O=C(CSc1nnc(-c2ccccc2)o1)N1CCc2ccccc2C1,-3.4*,-6,-0.00028,7,10,0.0061,0.0038,0.025*,?,0.013*,0.0098
COc1ccc(-c2csc(NC(=S)NC(=O)c3cccs3)n2)cc1OC,31*,-1,0.34,38,-122,0.01*,0.046*,0.056*,0.044*,0.048*,0.044*
CCOc1ccc(/C=N/NC(=O)Cc2cccs2)cc1,0.31,.,.,.,-5,.,.,.,.,.,.
Cn1c(=O)c2c(nc(NCC3CCCO3)n2Cc2cccc(Br)c2)n(C)c1=O (configuration not stated),-7.6*,5,.,-34,-29,0.011,0.0064,0.03,0.0071,0.02,?
